# Experimental data from PubChem BioAssay AID624483 (NMMLSC, 2012).
# The whole screen tested about 360,000 compounds, of which about 11,000 (3.1%) were called active. Not shown: some 2% with an inconclusive outcome. The sample holds actives, similar compounds and a random draw of the others, so the mix is not that of the screen. Unmarked numbers belong to inactive results. No stated cut-off is given here; in the data, active means fluorescence intensity above about 16000; inconclusive means no clear call, values can overlap the other calls; inactive means below that.
# Test: compound fluorescence in toxin protease inhibitor counterscreen, primary screen, artefact control for toxin protease inhibitor project, biochemical, multiplex microsphere, HTS (AID 624483)
# Conditions: compound autofluorescence counterscreen, microsphere flow cytometry; hits give high values
row,Compound,fluorescence intensity
1,CC(=O)Nc1ccc(NC(=O)C2CCCN(S(=O)(=O)c3ccc(Cl)cc3)C2)cc1 (stereo unspecified),5830
2,O=C(Cn1cc(C(F)(F)F)ccc1=O)N/N=C/c1ccc(Cl)cc1Cl,1980
3,COC(=O)[C@]12CCCCC=C1N(CCC1=CCCCC1)C(=O)[C@H](CC(=O)NCC1CCCCC1)C2,4280
4,COc1ccc(Nc2nc(-c3ccccc3)cs2)cc1,23300 (active)
5,O=S(=O)(NC1CC1)c1ccc(F)c(F)c1,5500
6,O=C(NCc1cccc(C(F)(F)F)c1)c1ccc2sc(COCCO)nc2c1,3760
7,CN1CCCN(S(=O)(=O)c2ccc3c(c2)OCCO3)CC1,22400 (active)
8,CSc1ccccc1C(=O)Nc1cccc(C(C)=O)c1,26700 (active)
9,Cc1ccc(C(=O)N2CCCC2)c(F)c1F,24700 (active)
10,Cn1c2c(c(=O)n(C)c1=O)C(c1cccc(F)c1)C(C#N)=C(N)O2 (stereo unspecified),4470
11,CC(C)CCSc1ncnc2c1oc1nc3c(cc12)COC(C)(C)C3,23900 (active)
12,O=C(c1cc2ccccc2s1)N1CCN(c2ccccn2)CC1,5840
13,CS(=O)(=O)N(CC(=O)N1CCN(c2cccc(Cl)c2)CC1)c1ccccc1,9910
14,CC(=O)c1ccc(NC(=O)CSc2nc3ccccc3c(=O)n2CCCN2CCOCC2)cc1,3650
15,O=C(NC(c1ccc(-c2ccccc2)cc1)c1cnccn1)C1CCN(CCOc2ccc(Cl)cc2Cl)CC1 (stereo unspecified),4380
16,COC(=O)[C@@]1(Cc2ccc(OC)cc2)[C@H]2c3cc(C(=O)N4CCCC4)n(Cc4ccc(OC(F)(F)F)cc4)c3C[C@H]2CN1C(=O)c1ccccc1,5540
17,CCCNC(=O)C1(C)CCN(Cc2ccc(Cl)c(Cl)c2)C1 (stereo unspecified),4070
18,O=C(COc1ccc2c3c(c(=O)oc2c1)CCC3)NC1CCCCC1,9280
19,Cc1ccc(S(=O)(=O)NCCNC(C)c2ccc(Br)cc2)cc1 (stereo unspecified),3800
20,O=C(NCCO)C(=O)NCC(c1ccc2c(c1)OCO2)N1CCN(c2ccc(F)cc2)CC1 (stereo unspecified),5880
21,CCN(CC)c1ccc(C(=O)OCC(=O)c2ccco2)cc1,4360
22,Clc1ccc(C2=CSC3=Nc4cccc5cccc(c45)N23)cc1,21800 (active)
23,CCc1cc(Br)ccc1NC(=O)C1CCCO1 (stereo unspecified),10900

row,Compound,fluorescence intensity
1,O=C(NCc1cccnc1)c1ccc2nc([C@@H]3O[C@H](CO)[C@H](O)[C@H](O)[C@H]3O)[nH]c2c1,3590
2,CC1Oc2ccccc2N(Cc2cccnc2)C1=O (stereo unspecified),22000 (active)
3,CCOc1ccc(/C=C(/C#N)c2nnc(N3CCOCC3)n2-c2ccccc2)cc1OC,3950
4,Cc1ccc(-c2nc3ccc(Br)cn3c2Cc2ccccc2C(F)(F)F)cc1,5850
5,N#Cc1ccc(C(=O)Nc2nc(-c3cccs3)c(C(=O)C(F)(F)F)s2)cc1,4970
6,Cc1ccc2[nH]c3c(=O)n(CC(=O)NCCc4ccc(Cl)cc4)ncc3c2c1,5710
7,O=S(=O)(N1CCCCC1)N1CCNCC1,9990
8,CCOc1nnc(C)c2c(C)n(-c3cccc(Cl)c3)nc12,23500 (active)
9,O=C(CCn1c(=S)[nH]c2ccccc2c1=O)NCCCN1CCCC1=O,22700 (active)
10,CN1CCN(C(=O)c2ccc(NC(=O)c3ccc(Br)o3)cc2)CC1,5550
11,c1ccc(-c2nnc(SCc3nc4ccccc4[nH]3)o2)cc1,18800 (active)
12,O=C(CN1CCN(S(=O)(=O)c2ccc(Cl)s2)CC1)N1CCCCC1,2870
13,Cc1cccc2sc(N(CCCN(C)C)C(=O)CCS(=O)(=O)c3ccccc3)nc12,32000 (active)
14,Cc1ccc(N(Cc2cc(=O)[nH]c3ccccc23)C(=O)CCl)cc1,3750
15,O=S1(=O)CC(N2CCN(CCO)CC2)CN1C1CCCC1 (stereo unspecified),5290
16,CC(C)C(=O)N1c2ccccc2NC2=C(C(=O)CCC2)C1c1ccc(N(C)C)cc1 (stereo unspecified),3590
17,C=CCN1C2CCCC1CC(NC(=S)Nc1cccc(OC)c1)C2 (stereo unspecified),4340
18,Cc1cc(N=CC2=C(O)CCCC2=O)no1,3160
19,NS(=O)(=O)c1ccc(CCNC(=O)COC(=O)COc2cccc(C(F)(F)F)c2)cc1,4060
20,COC(=O)c1ccc2nc(-c3ccccc3)c(Cc3ccc(OC)cc3C)n2c1,7120
21,COc1ccc(NC(=O)C2(C)Cc3c(-c4ccc(C(N)=O)cc4)ccnc3O2)cc1 (stereo unspecified),3540
22,CC(=O)Nc1ccc(SCC(=O)NC(=O)c2ccc(Cl)cc2)cc1,3220
23,COc1ccccc1C1CC(=O)n2c(nc(-c3ccccc3)c2-c2ccccc2)S1 (stereo unspecified),1950

row,Compound,fluorescence intensity
1,O=C(c1cc(S(=O)(=O)N2CCOCC2)ccc1Cl)N1CCOCC1,5390
2,CCCCCn1nnnc1C1c2ccccc2C(=O)N1Cc1ccco1 (stereo unspecified),6010
3,OC(c1cc(Cl)cc(Cl)c1)c1ncc(-c2ccccc2C(F)(F)F)[nH]1 (stereo unspecified),2910
4,Cc1ccc2c(c1)N(CC(=O)N1CCCC(C)C1)C(=O)CO2 (stereo unspecified),6170
5,COc1ccc(OCCNS(=O)(=O)Cc2ccccc2)cc1,2820
6,COc1cc(OC)cc(C2=Cc3ccccc3C(CC(=O)c3ccco3)N2c2ccc(-c3cnc(OC)nc3)cc2)c1 (stereo unspecified),5230
7,COc1ccc(S(=O)(=O)N2CCC(C(=O)N3CCCC3)CC2)cc1C,2980
8,CCCNC(=O)c1cc(C2CCCCN2S(=O)(=O)c2ccc(C#N)cc2)on1 (stereo unspecified),3490
9,C=CCNCCCCOc1ccccc1,2600
10,CC/C(C)=N/Nc1nc2sc3c(c2c(=O)[nH]1)CC(C)(C)OC3,3170
11,CCCN1C(=O)C(NC(C)=O)c2cc(OC)ccc21 (stereo unspecified),2550
12,NC(=O)C1CCN(C(=O)COc2ccc3c4c(c(=O)oc3c2)CCC4)CC1,5000
13,CCCOc1ccc(F)cc1-c1cc(C(=O)Nc2ccc(F)c(Cl)c2)[nH]n1,3800
14,COC(=O)Cc1ccc(OC2(C)CCN(Cc3ccc4c(c3)OCCO4)C2)cc1 (stereo unspecified),2970
15,CCOC(=O)c1nnn(-c2nc(OC)nc(N(C)C)n2)c1-c1ccccc1,4860
16,Cc1nc2ccc(S(=O)(=O)NCC(=O)NCCN3CCCCC3C)cc2s1 (stereo unspecified),3450
17,Nc1nnc(SCC(=O)Nc2ccc3nc(SCC(=O)Nc4ccccc4)sc3c2)s1,2450
18,Cc1cc(C)n(-c2c(F)c(F)c(COC(=O)c3ccccc3)c(F)c2F)n1,3060
19,CC1(C)CC(CC(=O)O)C(=O)O1 (stereo unspecified),4100
20,O=S(=O)(NCc1ccccc1)c1ccc(S(=O)(=O)N2CCCC2)cc1,4970
21,O=C1c2ccccc2C(=O)N1CCCCCCN1C(=O)c2ccccc2C1=O,3880
22,O=S1(=O)CC(N2CCN(Cc3ccccc3F)CC2)CN1Cc1cn(Cc2cccc(C(F)(F)F)c2)nn1 (stereo unspecified),4150
23,COc1ccc(C(=O)NC(=S)N2CCCCC2c2cccnc2)cc1OC (stereo unspecified),4080

row,Compound,fluorescence intensity
1,CN(C)C1CN(Cc2cn(Cc3ccccc3)nn2)S(=O)(=O)C1 (stereo unspecified),4320
2,Nc1cccc(-c2cncc(N3CCN(Cc4ccccn4)CC3)n2)c1,3020
3,CCOC(=O)c1cccc(NC(=O)CCc2c(C)nc3ncnn3c2C)c1,17600 (active)
4,Cc1cc(=O)oc2cc(OC(C)C(=O)Nc3ccc(N4CCOCC4)cc3)ccc12 (stereo unspecified),22000 (active)
5,CCOC(=O)[C@H]1[C@H]2COc3ccc(Cl)cc3[C@@H]2N2C(=O)c3cc(C)ccc3NC(=O)[C@@]12C,3320
6,O=C1OC(NC(=O)c2ccccc2)C(N2CCOCC2)=C1Cl (stereo unspecified),21900 (active)
7,CC1CC(C)CN(C(=O)CSc2nnc(CSc3ncccn3)n2C)C1 (stereo unspecified),4260
8,O=C(NC1CCCC1)C1c2ccccc2OCC(=O)N1CC(F)(F)F (stereo unspecified),6700
9,COc1ccc(CCN2C(=O)C(C)=C(C)C2=O)cc1OC,3920
10,COc1cccc(C(NC(C)=O)c2nc(-c3cnc4ccccc4c3)cs2)c1 (stereo unspecified),3770
11,COCCNc1ncnc2c1ncn2[C@H]1CN(CCN2CCOCC2)C[C@@H](CO)O1,3590
12,CCCCn1c(SCC(=O)NCCc2ccc(OC)c(OC)c2)nc2c1c(=O)n(C)c(=O)n2C,22600 (active)
13,CCn1c(SCC(=O)NNC(=O)c2ccc(OC)cc2)nnc1C(C)C,6340
14,CC(C)Oc1cc(F)ccc1-c1cc(C(=O)Nc2ccc(F)cc2)[nH]n1,2820
15,O=C(CN1CCN(C(=O)c2ccco2)CC1)Nc1ccc2c(c1)OCO2,2540
16,COC(=O)c1ccc2c(=O)n(CCN3CCOCC3)c(SCC(=O)Nc3cccc(OC)c3)nc2c1,5360
17,CCn1c(CSc2nc(C)cc(C)n2)nnc1SCC(N)=O,4570
18,Cc1cccc(C)c1Cn1c(C)c(C(=O)NCc2cccc(Cl)c2)sc1=O,4280
19,O=C(NC1CCCC1)C(c1ccccn1)N(C(=O)c1csnn1)C1CCCC1 (stereo unspecified),3210
20,CC(C)(C)NC(=O)CSC(=Nc1ccccc1F)NC#N,21400 (active)
21,CCOc1c(Nc2cccc(Cl)c2)c(=O)c1=O,4070
22,CCOC(=O)c1cnc(-n2nc(C)cc2C)nc1-n1nc(C)cc1C,16800 (active)
